# Records with an inconclusive call do not appear. A call without a number means that no potency is given here. Active and inactive are the calls of the source. Unless noted, calls come from the whole dose curve; as a rule, active = well fitted curve in the direction sought with a large enough effect; inconclusive = small, poorly fitted or top-dose-only effect, or another doubt; inactive = no such curve, though single readings can be large; an effect the other way counts as inactive or inconclusive.
# What was measured:
# [1] = Primary qHTS for inhibitors of La Crosse Virus (LACV) - induced cell death in SH-SY5Y cells (AID 1508616); details: SH-SY5Y LACV cytopathicity rescue, ATP luminescence, 6 d; series mostly up to 9.63 µM;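 note: top concentration of the series differs between compounds; higher means more rescue of cells from virus-induced death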
# Procedure, shortened: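 SH-SY5Y, 6000 cells/well; cpd via pin tool in DMSO; LACV 0.01 MOI; 6 d 37C 5% CO2; ATPLite, 5 min RT; luminescence normalized to ±virus DMSO controls.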
# [2] = target: Calcium and integrin-binding protein 1 (Homo sapiens) (UniProt Q99828); experiment: Validation qHTS for Identification of Calcium Integrin Binding protein 1 (CIB1) Competitor (AID 1508618); details: CIB1-GST / FITC-alphaIIb peptide fluorescence polarization; series mostly up to 114 µM
# Calcium and integrin-binding protein 1 (Homo sapiens), sequence (Q99828 whole entry, looked up): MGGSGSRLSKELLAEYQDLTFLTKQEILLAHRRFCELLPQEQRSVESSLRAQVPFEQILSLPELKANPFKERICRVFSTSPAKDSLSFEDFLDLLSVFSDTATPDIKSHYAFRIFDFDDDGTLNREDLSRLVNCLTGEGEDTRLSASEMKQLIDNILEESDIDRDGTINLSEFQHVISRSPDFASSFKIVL
# Procedure, shortened: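 Fluorescence polarization with 1 uM CIB1-GST and 100 nM FITC-alphaIIb peptide in HEPES pH 7.4, NaCl, 5 mM CaCl2, Tween20. Compounds at up to 114 uM final, preincubated with protein 15 min; read after 15 min more at RT.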
# [3] = Primary qHTS for small molecule stabilizers of the endoplasmic reticulum resident proteome: Secreted ER Calcium Modulated Protein (SERCaMP) assay (AID 1508630); details: SH-SY5Y GLuc-SERCaMP (Gaussia luciferase released on ER calcium loss) secretion, thapsigargin, luminescence; series mostly up to 38.4 µM; note: potency is the fitted concentration of half-maximal effect
# Procedure, shortened: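 The SH-SY5Y reporter protocol was run at 3 concentrations up to 38.3 uM (primary) or 11 concentrations (follow-up): 16 h compound, 100 nM thapsigargin for 4 h, then extracellular luciferase luminescence.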
# Papain (Carica papaya) = Papain (Carica papaya) (UniProt P00784); experiment: Primary qHTS assay for inhibitors of the protease papain (AID 1645873); details: papain Z-FR-AMC cleavage, AMC fluorescence; series mostly up to 49.8 µM;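 note: papain turnover of Z-FR-AMC read as the AMC fluorescence gain over 10 min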; note: potency is the fitted concentration of half-maximal effect
# Papain (Carica papaya), sequence (P00784 whole entry, looked up): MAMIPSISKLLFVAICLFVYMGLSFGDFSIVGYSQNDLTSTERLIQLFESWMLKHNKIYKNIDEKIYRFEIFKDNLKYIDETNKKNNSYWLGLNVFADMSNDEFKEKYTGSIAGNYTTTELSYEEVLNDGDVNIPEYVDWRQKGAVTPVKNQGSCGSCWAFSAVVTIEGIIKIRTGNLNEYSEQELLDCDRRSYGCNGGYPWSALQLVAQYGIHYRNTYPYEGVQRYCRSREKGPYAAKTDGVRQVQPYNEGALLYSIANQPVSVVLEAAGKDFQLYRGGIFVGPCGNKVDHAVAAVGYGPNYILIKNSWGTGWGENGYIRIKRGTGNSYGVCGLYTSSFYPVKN
# [4] = Cell Viability qHTS for small molecule stabilizers of the endoplasmic reticulum resident proteome (AID 1508629); details: cell viability counter-screen, 100 nM thapsigargin for final 4 h;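 note: human SH-SY5Y neuroblastoma cells carrying the GLuc-SERCaMP reporter; compound exposure about 46 h in total before the viability read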
# [5] = target: Catechol O-methyltransferase (Homo sapiens) (UniProt P21964); experiment: Confirmatory Screen for Target Class Profiling of Small Molecule Inhibitors of Methyltransferases (AID 1745852; calls by dose curve; note: potency is the fitted concentration of half-maximal effect); details: MTase-Glo luminescence, SAH detection, recombinant enzyme; measured here: COMT max response; stronger effect = lower value
# Catechol O-methyltransferase (Homo sapiens), sequence (P21964 whole entry, looked up): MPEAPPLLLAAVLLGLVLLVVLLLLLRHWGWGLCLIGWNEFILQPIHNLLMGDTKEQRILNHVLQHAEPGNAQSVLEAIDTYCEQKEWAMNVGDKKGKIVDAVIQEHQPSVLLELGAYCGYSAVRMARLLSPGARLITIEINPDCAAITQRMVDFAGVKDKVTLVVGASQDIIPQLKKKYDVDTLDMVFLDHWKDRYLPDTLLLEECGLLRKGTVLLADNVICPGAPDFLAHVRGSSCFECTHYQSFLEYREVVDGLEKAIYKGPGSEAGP
# [6] = target: Guanidinoacetate N-methyltransferase (Homo sapiens) (UniProt Q14353); experiment: as above; details: MTase-Glo luminescence, SAH detection, recombinant enzyme; activity change, negative = inhibition: at 57.3 µM (top of the series)
# [7] = target: Nicotinamide N-methyltransferase (Homo sapiens) (UniProt P40261); experiment: as above; details: MTase-Glo luminescence, SAH detection, recombinant enzyme; measured here: NNMT max response; stronger effect = lower value
# Nicotinamide N-methyltransferase (Homo sapiens), sequence (P40261 whole entry, looked up): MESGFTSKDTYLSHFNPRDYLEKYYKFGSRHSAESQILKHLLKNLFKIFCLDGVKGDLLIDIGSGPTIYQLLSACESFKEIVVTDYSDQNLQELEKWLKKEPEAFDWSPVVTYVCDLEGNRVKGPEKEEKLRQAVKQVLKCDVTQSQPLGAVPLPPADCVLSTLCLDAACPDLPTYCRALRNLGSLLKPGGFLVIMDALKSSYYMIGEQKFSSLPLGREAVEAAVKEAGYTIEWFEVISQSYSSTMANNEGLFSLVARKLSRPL
# [8] = target: Phenylethanolamine N-methyltransferase (Homo sapiens) (UniProt P11086); experiment: as above; details: MTase-Glo luminescence, SAH detection, recombinant enzyme; measured here: PNMT max response; stronger effect = lower value
# Phenylethanolamine N-methyltransferase (Homo sapiens), sequence (P11086 whole entry, looked up): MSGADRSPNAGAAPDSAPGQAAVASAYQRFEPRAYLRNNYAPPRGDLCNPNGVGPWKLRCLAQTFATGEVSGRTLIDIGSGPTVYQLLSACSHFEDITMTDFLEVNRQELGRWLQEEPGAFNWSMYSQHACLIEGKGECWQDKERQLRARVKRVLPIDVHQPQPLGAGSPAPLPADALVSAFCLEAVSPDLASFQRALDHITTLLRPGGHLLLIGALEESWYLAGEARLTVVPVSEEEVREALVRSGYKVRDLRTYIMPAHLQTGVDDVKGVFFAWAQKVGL
# [9] = target: Cytochrome P450 2C9 (Homo sapiens) (UniProt P11712); experiment: Cytochrome P450 family 2 subfamily C member 9 (CYP2C9) small molecule antagonists: luciferase biochemical (cell-free) qHTS assay (AID 1645842; active = well fitted curve in the direction sought with a large enough effect in the repeat runs; an effect the other way counts as inactive or inconclusive; note: nearly all actives have a fitted effect of over 55% in size); details: P450-Glo CYP2C9 enzyme assay, luciferin luminescence; series mostly up to 57.4 µM
# Cytochrome P450 2C9 (Homo sapiens), sequence (P11712 whole entry, looked up): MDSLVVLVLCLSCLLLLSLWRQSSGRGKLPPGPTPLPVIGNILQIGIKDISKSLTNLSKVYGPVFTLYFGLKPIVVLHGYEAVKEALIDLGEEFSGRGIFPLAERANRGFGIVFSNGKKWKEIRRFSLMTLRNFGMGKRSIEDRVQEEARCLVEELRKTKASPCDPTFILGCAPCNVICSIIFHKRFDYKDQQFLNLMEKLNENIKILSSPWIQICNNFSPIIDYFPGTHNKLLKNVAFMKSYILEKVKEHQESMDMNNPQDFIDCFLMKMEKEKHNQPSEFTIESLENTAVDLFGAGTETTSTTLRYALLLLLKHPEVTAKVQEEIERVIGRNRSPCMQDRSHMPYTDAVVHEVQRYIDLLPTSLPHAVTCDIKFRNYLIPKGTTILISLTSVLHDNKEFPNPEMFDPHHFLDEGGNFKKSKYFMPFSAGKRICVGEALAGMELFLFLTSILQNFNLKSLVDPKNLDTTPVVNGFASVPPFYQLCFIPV
# Procedure, shortened: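 P450-Glo CYP2C9 system: proluciferin substrate with enzyme in mix containing 0.4% BSA, 10 min at room temperature, then NADPH regeneration solution added and incubated 1 h at 37C. Detection reagent stopped reaction; luminescence read after 20 min as RLU.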
smiles,measurement,setting,value
CCCCCCN(CCCCCC)C(=O)Cc1c(-c2ccc(F)cc2)[nH]c2ccccc12,Potency,[1],inactive
same,Potency,[2],inactive
same,Potency,[3],inactive
NC(N)=NC(N)=Nc1ccccc1,Potency,[1],inactive
same,Potency,[2],inactive
same,Potency,[3],inactive
same,Potency,Papain (Carica papaya),inactive
CC#CCOC(=O)c1c(C)nc2sc3c(c2c1N)CCC(O)C3 (configuration not stated),Potency,[1],inactive
same,Potency,[2],inactive
same,Potency,[3],inactive
same,Potency,Papain (Carica papaya),inactive
CCCn1c(=O)c2c(ncn2C)n(CCC)c1=O,Potency,[1],inactive
same,Potency,[2],inactive
same,Potency,[3],inactive
same,Potency,Papain (Carica papaya),inactive
CC(C)(C)NCC(O)COc1cccc2[nH]c(=O)[nH]c12 (configuration not stated),Potency,[1],inactive
same,Potency,[2],inactive
same,Potency,[3],inactive
same,Potency,Papain (Carica papaya),inactive
COc1cc(/C=C(\C#N)C(=O)c2ccc(O)c(O)c2)cc(I)c1O,Potency,[1],inactive
same,Potency,[2],inactive
same,max response,[4],17.8% (inactive)
same,Potency,[3],11.2 µM (active)
same,activity,[5],13.9%
same,Potency,[6],24.3 µM (active)
same,activity,[7],-5.85%
same,activity,[8],1.08%
Nc1ccc(CCNc2ncnc3c2ncn3C2OC(CO)C(O)C2O)cc1 (configuration not stated),Potency,[1],inactive
same,Potency,[2],inactive
same,Potency,[3],inactive
same,Potency,Papain (Carica papaya),inactive
C=CC1(C)CC(=O)C2(O)C(C)(O1)C(OC(C)=O)C(O)C1C(C)(C)CCC(O)C12C (configuration not stated),Potency,[1],inactive
same,Potency,[2],inactive
same,Potency,[3],inactive
NC1CCN(O)C1=O (configuration not stated),Potency,[1],inactive
same,Potency,[2],inactive
C[C@]12C=CC(=O)C=C1CC[C@@H]1C2=CC[C@]2(C)[C@@H](C(=O)CN3CCN(c4cc(N5CCCC5)nc(N5CCCC5)n4)CC3)CC[C@@H]12,Potency,[1],inactive
same,Potency,[2],inactive
CC(C)NC[C@H](O)COc1cccc2ccccc12,Potency,[1],inactive
same,Potency,[2],inactive
same,Potency,[3],inactive
same,outcome,[9],inactive
same,Potency,Papain (Carica papaya),inactive
CCCn1c(=O)c2[nH]c(-c3ccc(S(=O)(=O)O)cc3)nc2n(CCC)c1=O,Potency,[1],inactive
same,Potency,[2],inactive
same,Potency,[3],inactive
same,Potency,Papain (Carica papaya),25.1 µM (active)

# Source: PubChem BioAssay (NCATS)
